Measured values published in PubChem BioAssay AID999 (SRMLSC, 2007).
The source made the active and inactive calls.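 The calls were made as follows: active = viability at or below 21.59%, 3 SD under the median of tested compounds; inactive = the rest.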

experiment: viability loss in PTEN-deleted cells – cell-based, validation, diverse DP compound set (AID 999); conditions: HCT116 PTEN-null viability, CellTiter-Glo, 60 h; at 10 µM; stronger effect = lower value;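 also: 100% = median luminescence of untreated cell control wells and 0% = no signal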

| SMILES | viability |
| --- | --- |
| COc1ccc(C2CNC(=O)C2)cc1OC1CCCC1 (configuration not stated) | 96.5% (inactive) |
| CC1(C)CCC[C@@](C)([C@H]2CC[C@]3(C)[C@@H]2[C@H](O)C[C@@H]2[C@@]4(C)CC[C@H](O)C(C)(C)[C@@H]4[C@@H](O)C[C@]23C)O1 | 100% (inactive) |
| NS(=O)(=O)c1cc(C(=O)O)c(NCc2ccco2)cc1Cl | 104% (inactive) |
| COc1ccc(CCN(C)CCCN2CCc3cc(OC)c(OC)cc3CC2=O)cc1OC | 97.1% (inactive) |
| CC(C)CC(=O)N[C@H](C(=O)N[C@H](C(=O)N[C@@H](CC(C)C)[C@@H](O)CC(=O)N[C@@H](C)C(=O)N[C@@H](CC(C)C)[C@@H](O)CC(=O)O)C(C)C)C(C)C | 98.2% (inactive) |
| Clc1ccc2ncnc(NCc3ccc4c(c3)OCO4)c2c1 | 83.1% (inactive) |
| COc1cc(-c2ccc(=O)[nH]n2)ccc1OC(F)F | 94.7% (inactive) |
| CCC(C)C(O)C(C)C(=O)C(C)/C=C(\C)CC(C)C1OC(=O)C1CC (configuration not stated) | 97.1% (inactive) |
| C[C@H](CCC(=O)O)[C@H]1CC[C@H]2[C@@H]3CC[C@@H]4C[C@H](O)CC[C@]4(C)[C@H]3CC[C@]12C | 97.2% (inactive) |
| CCn1cc(C(=O)O)c(=O)c2ccc(C)nc21 | 98.4% (inactive) |
| COc1ccc2nc(S(=O)Cc3ncc(C)c(OC)c3C)[nH]c2c1 (configuration not stated) | 92.7% (inactive) |
| C[C@@H]1CC[C@]2(C(=O)O)CC[C@]3(C)C(=CCC4[C@@]5(C)C[C@@H](O)[C@H](O)[C@@](C)(CO)C5[C@H](O)C[C@]43C)C2[C@H]1C (some centres not stated) | 84.7% (inactive) |
